# Data from PubChem BioAssay (Tox21).
# Results filed as inconclusive are left out. A call without a number means that no potency is given here. Values without a mark were called inactive. Calls of active or inactive are those of the source. Calls come from the whole dose curve.
# Assay: qHTS assay to identify small molecule agonists or antagonists of the thyroid stimulating hormone receptor (TSHR) signaling pathway - wild type cell line counter screen (AID 1259384)
# Conditions: HEK293 wild type, cAMP HTRF counter-screen; series mostly up to 92.4 µM
# Source text: U.S. Tox21 Program National Center for Advancing Translational Sciences [NCATS] NIH Chemical Genomics Center [NCGC] U.S. Environmental Protection Agency [EPA] National Institutes of Environmental Health Sciences [NIEHS] National Toxicology Program [NTP] U.S. Food and Drug Administration [FDA] Tox21 Assay Overview: TSHR is the receptor for thyrotropin (thyroid stimulating hormone or TSH), a member of the glycoprotein hormone family. TSH is released by the anterior pituitary gland and is the main regulator of thyroid gland growth and development. Upon binding circulating thyrotropin, a G-protein signal cascade activates adenylyl cyclase and […] cAMP concentration is increased. cAMP is a key second messenger involved extensively in cellular signal transduction pathways associated with the majority of G-protein coupled receptors (GPCRs). The activation of these GPCRs by neurotransmitters, lipids, nucleotides, peptides and hormones results in the activation or the inhibition of plasma membrane-bound adenylate cyclase through heterotrimeric G-proteins. A cell-based TSHR-Hek293 assay can be used to identify TSHR agonists. To eliminate the false positive compounds identified from screening a cell-based TSHR-Hek293 cell line, cAMP assay in a wild type Hek293 cells was used as a counter screening.
# Tox21 Assay Protocol Summary: Hek293 cells (wild type) were dispensed at 800 cells/4 uL/well in 1536-well white plates using a Multidrop dispenser. After the assay plates were incubated at a 37 C/5% CO2 incubator for 18 hrs, 23 nL of compounds dissolved in DMSO, positive controls or DMSO only was transferred to the assay plate by a pin tool, followed by 1 ul medium containing Ro20-1724. After 30 min of incubation at room temperature, 2.5 ul/well of cAMP-d2 and 2.5 ul/well of anti-cAMP-cryptate were added respectively into the assay plates using a Flying Reagent Dispenser. The plates were incubated at room temperature for 1 hr. The fluorescence intensity in the plates was measured using an Envision plate reader. Each test compound was measured at 15 concentrations and in triplicates.
SMILES,Potency,cAMP activity change
O=C(N[C@@H]1N=C(c2ccccc2F)c2cccc3c2N(CC3)C1=O)c1cc2ccccc2[nH]1,inactive,
CCNS(=O)(=O)C(F)(F)C(F)(F)C(F)(F)C(F)(F)C(F)(F)C(F)(F)C(F)(F)C(F)(F)F,inactive,
ClC(Cl)C(Cl)(Cl)Cl,inactive,
c1ccc2c(c1)cc1ccc3cccc4ccc2c1c34,inactive,
Clc1ccc(C2(Cn3cncn3)OCCO2)c(Cl)c1,inactive,
CCCCON=O,inactive,
O=C(N[C@H]1N=C(c2ccccc2F)c2cccc3c2N(CC3)C1=O)c1cc2ccccc2[nH]1,inactive,
CCN(CC)CCc1c[nH]c2ccccc12,inactive,
c1cc[n+]2c(c1)-c1cccc[n+]1CC2,inactive,
O=S1(=O)OCC2C(CO1)C1(Cl)C(Cl)=C(Cl)C2(Cl)C1(Cl)Cl (stereo not given),inactive,
Nc1nc(N)nc(Cl)n1,inactive,
COC(=O)c1ccccc1S(=O)(=O)NC(=O)Nc1nc(C)nc(OC)n1,inactive,
O=P(Cl)(Cl)Cl,inactive,
CSC(=O)c1c(C(F)F)nc(C(F)(F)F)c(C(=O)SC)c1CC(C)C,inactive,
CCC[CH2][Sn]([CH2]CCC)([O]C(C)=O)[O]C(C)=O,inactive,
C=Cc1cccc(CCl)c1,inactive,
C#CC1(O)CCCCC1,inactive,
COP(=S)(NC(C)C)Oc1ccc(C)cc1[N+](=O)[O-] (stereo not given),inactive,
CCCCCCCc1ccc(O)cc1,inactive,
CCC[CH2][Sn]([CH2]CCC)([CH2]CCC)[O][Sn]([CH2]CCC)([CH2]CCC)[CH2]CCC,,"1.6% [at 8.39 µM, active compounds read high]"

SMILES,Potency,cAMP activity change
CC[C@H](C)[C@H]1O[C@]2(C=C[C@@H]1C)C[C@@H]1C[C@@H](C/C=C(\C)[C@@H](O[C@H]3C[C@H](OC)[C@@H](O[C@H]4C[C@H](OC)[C@@H](NC)[C@H](C)O4)[C@H](C)O3)[C@@H](C)/C=C/C=C3\CO[C@@H]4[C@H](O)C(C)=C[C@@H](C(=O)O1)[C@]34O)O2,inactive,
O=NN(CCO)CCO,inactive,
Cc1cc(C2CC2)nc(Nc2ccccc2)n1,inactive,
Nc1cc(Cl)ccc1Cl,inactive,
Oc1cccc(Cl)c1Cl,inactive,
O=Cc1ccccc1,inactive,
C[N+]1(C)[C@@H]2CC[C@H]1CC(OC(=O)C(CO)c1ccccc1)C2 (stereo not given in full),inactive,
CC(C)N(C(=O)CCl)c1ccccc1,inactive,
COc1cnc(OC)n2nc(NS(=O)(=O)c3c(OCC(F)F)cccc3C(F)(F)F)nc12,inactive,
ClC1=C(Cl)[C@]2(Cl)[C@H]3[C@H]([C@@H]4C=C[C@H]3C4)[C@@]1(Cl)C2(Cl)Cl,inactive,
CC1=C2C[C@H]3[C@@H](CC=C4C[C@@H](O)CC[C@@]43C)[C@@H]2CC[C@]12O[C@@H]1C[C@H](C)CN[C@H]1[C@H]2C,inactive,
CC[C@]1(O)CC[C@H]2[C@@H]3CCC4=CCCC[C@@H]4[C@H]3CC[C@@]21C,inactive,
CC[N+]1(CC)CCC(OC(=O)C(O)(c2ccccc2)c2ccccc2)C1 (stereo not given),inactive,
Nc1ccc(N=Nc2ccccc2)cc1,inactive,
COC(=O)/C=C(\C)OP(=O)(OC)OC,inactive,
CC(Cl)CCl (stereo not given),inactive,
CC(C)c1c(CN(C)C(C)Cc2ccccc2)n(C)n(-c2ccccc2)c1=O (stereo not given),inactive,
Cc1ccc2cc3c(ccc4ccccc43)c3c2c1CC3,inactive,
CCN(CC)C(=S)S,inactive,
CN(C)CCc1c[nH]c2ccccc12,inactive,
